Compound activity deposited in PubChem by several laboratories.
Sampled rows, rich in hits. Any-hit rate of the full collection: about 2.2%.
PLCb3 inh: PLC-beta3 (human) inhibition, primary screen; actives 0.18% (n = 370,000); Purified PLC-beta3, fluorogenic substrate, fluorescence; Q01970; inhibition, % at 12.2 µM; in the data active = inhibition above about 11%;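 note: 0% = median of compound wells on plate and 100% = full blocker control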
PLC-gamma1 inh: blocks human PLC-gamma1 enzyme activity | purified PLC-gamma1, fluorogenic substrate, fluorescence | actives 0.84% (n = 370,000) | inhibition, % at 12.2 µM | P19174 | AID 720700; in the data active = inhibition above about 9.5%
GC-B act: GC-B (human) receptor activation | P20594 | HEK293-GC-B cells, CNP EC30, cGMP TR-FRET; 0% at EC30 CNP, 100% saturating CNP | activation, % at 10 µM | actives 0.11% (n = 370,000) | AID 1920062;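 active = activation at 10 µM reaching about 35% in either raw or pattern-adjusted values, limit read from the data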
NPR1 activator: GC-A (human) enzyme activation | P16066 | HEK293 GC-A cells, cGMP TR-FRET, EC30 ANP; 0% at EC30 ANP, 100% saturating ANP | activation, % at 10 µM | actives 0.14% (n = 370,000) | AID 1671463; in the data active = activation above about 40%
Rce1 inhib: yeast Ras-converting enzyme inhibition. yeast membranes, quenched prenylated peptide cleavage fluorescence. calls only. actives 0.27% (n = 290,000). Q03530;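 active = fall in fluorescence gain of 50% or more versus controls, with final raw signal at or below 3038400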;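 note: plate controls were neutral control wells for no effect and wells lacking membranes for full effect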
PfM18AAP inh-1: blocks P. falciparum M18 aspartyl aminopeptidase; recombinant PfM18AAP, H-Glu-NHMec fluorogenic cleavage; inhibition, % at 7.35 µM; actives 1.2% (n = 290,000);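 active = inhibition above the campaign mean inhibition over all tested compounds plus 3 SD, cut at about 28% in these data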;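 note: 0% = plate median of test compound wells and 100% = 2 mM ZnCl2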
PfM18AAP inh-2: PfM18AAP inhibition, confirmation | shares compounds with PfM18AAP inh-1 | recombinant PfM18AAP, H-Glu-NHMec fluorogenic cleavage | inhibition, % at 7.35 µM | actives 28% (n = 2,400) | AID 2170;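 active = mean inhibition over replicate wells above the hit cutoff set for the earlier primary screen, cut at about 29% in these data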;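 note: 0% = median of test compound wells and 100% = 2 mM ZnCl2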
CTSL1 counter: Cathepsin L (human) inhibition, confirmation | shares compounds with PfM18AAP inh-1 | purified cathepsin L1, Z-Leu-Arg-MCA fluorescence | inhibition, % at 5.96 µM | 2,400 tested, under 10 active | AID 2178;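 active = average inhibition across replicates above the hit cutoff set in the earlier primary screen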;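 note: 0% = median of test compound wells and 100% = Z-Phe-Ala-diazomethylketone 1 µM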
Numbers without * were called inactive; i = inactive; x = no result given.

SMILES	PLCb3 inh	PLC-gamma1 inh	GC-B act	NPR1 activator	Rce1 inhib	PfM18AAP inh-1	PfM18AAP inh-2	CTSL1 counter
CCOC(=O)[C@@]12CN(C(=O)OC(C)(C)C)CC=C1N(Cc1ccc(OC)cc1)C(=O)[C@H]2CC(=O)N1CCCC1	-2	-1	0	4	x	x	x	x
Cc1cccc(-n2c(CNC(=O)Cc3ccccc3)n[nH]c2=S)c1	0	-2	1	6	i	38*	2	1
COC(=O)[C@H](C)NC(=O)c1cc2c(cn1)[nH]c1ccccc12	-49	-29	5	14	i	21	x	x
CCCS(=O)(=O)N1CCC(C(=O)NCCCN(CC)c2cccc(C)c2)CC1	3	1	0	6	x	40*	-15	0
COc1cccc(C(=O)n2ccc3ccc(-c4ccc5ccn(Cc6ccc(C#N)cc6)c5c4)cc32)c1	-89	-74	4	-1	x	x	x	x
CCCC(=O)N1CCC[C@]2(CC[C@H](CCC(C)=O)O2)C1	5	2	2	4	x	x	x	x
Cc1cccc(CCNC(=O)Cn2nc(-c3ccccc3)ccc2=O)c1	2	1	2	0	x	x	x	x
CCN(CCCNC(=O)C1CCC(=O)N1Cc1ccccc1Cl)c1cccc(C)c1 (stereo not drawn)	4	0	0	-5	i	37*	-23	-1
CCN1CCN(C(=S)c2ccc(Br)cc2)CC1	5	1	-2	1	i	40*	6	1
CCOC(=O)c1c(C)oc2c(CC(=O)c3ccccc3)c(Cl)c(O)c(O)c12	0	1	3	5	i	45*	24	3
O=[N+]([O-])c1ccc(N/N=C/c2ccc(O)c(O)c2O)c(S(=O)(=O)N2CCOCC2)c1	0	11*	-4	3	x	37*	-29	-7
CN(C)c1cccc(C(=O)n2cc(C(=O)c3cc(F)ccc3O)cn2)c1	-49	-40	1	-1	i	53*	-5	4
COCCCNC(=O)C[C@H]1C[C@@]2(C(=O)OC)C(=C[C@H](C(C)(C)C)O[C@@H]2C)N(CCC2=CCCCC2)C1=O	4	3	4	-2	x	x	x	x
Clc1ccc2nc(CSc3ncn[nH]3)cn2c1	-7	-3	1	1	i	43*	13	7
O=C(CN1C(=O)/C(=C/c2ccco2)SC1=S)NC1CCS(=O)(=O)C1 (stereo not drawn)	-12	3	6	-4	i	39*	-19	5
Nc1c(C(=O)N2CCOCC2)sc2nc(N3CCOCC3)c3c(c12)CCCC3	i	-424	17	26	i	37*	10	1
COc1cc(CN2CCCCCC2)c([N+](=O)[O-])cc1OC	-9	-3	0	2	i	33*	-30	-7
Cc1ccc(-n2cccc2/C=N/n2cnnc2)cc1Cl	3	1	2	-5	i	39*	-39	-4
COc1ccc2cc(-c3cn(C(=O)N(c4ccccc4)c4ccccc4)nn3)ccc2c1	5	1	-1	-2	x	x	x	x
O=S1(=O)CC2c3ccccc3CN2CN1CCc1ccccc1 (stereo not drawn)	-9	-9	0	4	x	x	x	x
Oc1c(C(c2ccc(F)cc2)N2CCc3ccccc3C2)sc2ncnn12 (stereo not drawn)	0	0	1	2	i	53*	25	-5
Cc1cc(NC(=O)c2ccc([N+](=O)[O-])cc2)no1	-3	1	2	-2	i	-5	x	x
C(=C\c1ccccc1)/CSc1nnc(Cc2cccs2)n1-c1ccccc1	-5	-2	-10	-19	x	x	x	x
O=C(Nn1c(O)c(C=C2N=c3ccccc3=N2)sc1=S)c1cccc(Cl)c1	-124	-84	-2	-1	i	54*	-3	-2
Cc1ccc(S(=O)(=O)N2CCN(CC(=O)N/N=C\c3ccccn3)CC2)cc1	-5	1	1	0	i	-1	x	x
SMILES	PLCb3 inh	PLC-gamma1 inh	GC-B act	NPR1 activator	Rce1 inhib	PfM18AAP inh-1	PfM18AAP inh-2	CTSL1 counter
COCCCN1CCc2[nH]c(=S)[nH]c(=O)c2C1	-1	-4	-1	0	i	6	x	x
CCOc1cc(CCNC(=O)c2cc3ccsc3n2C)ccc1OC	3	2	0	6	x	x	x	x
CCCc1cc(=O)[nH]c(=S)[nH]1	3	-2	7	2	i	44*	-36	-6
CCOc1ccc(NC(=O)c2sc3nc(N4CCOCC4)c4c(c3c2N)CCCC4)cc1	-19	-10	16	26	i	43*	15	5
COc1cc(/C=N/N2C(=O)CSC2=S)ccc1O	-21	-19	-4	-5	i	33*	10	-1
CCCCn1c(N)c(Sc2ccccc2[N+](=O)[O-])c(=O)[nH]c1=O	-2	4	7	-1	i	-2	x	x
COC(=O)CN(n1cnnc1)S(=O)(=O)c1ccccc1	2	0	4	2	i	78*	85*	4
Cc1cc(C)c(S(=O)(=O)Nc2ncn[nH]2)c(C)c1	-2	0	2	0	i	20	x	x
COc1ccc(NC(=O)NNC(=O)c2ccc3ccccc3c2O)cc1OC	-113	-67	1	4	i	39*	12	-1
Cc1ccccc1C(=O)N1CCC(C(=O)N2CCN(c3ncccn3)CC2)CC1	-10	-7	-1	0	x	x	x	x
O=c1oc2c(-c3ccc([N+](=O)[O-])cc3)cc(O)cc2s1	-2	4	0	7	i	33*	-11	-2
Cc1cc(N/N=C\c2ccccc2)nc(-c2ccccc2O)n1	-70	-59	8	14	i	11	x	x
COc1cccc(Nc2nc(-c3ccc(O)cc3)cs2)c1	-1	1	0	-1	i	43*	34*	-1
C[C@H](O)[C@@H]1CN2CCc3c([nH]c4cccc(-c5ccccc5)c34)[C@@H]2C[C@@H]1N(C)C(=O)C1CCCCC1	-301	-272	6	6	x	x	x	x
COCCNC(=O)c1cccc2c(-c3cccc(C(N)=O)c3)coc12	1	2	13	7	x	x	x	x
C#CCNC(=O)C[C@H]1C[C@@]2(C(=O)OC)C(=C[C@H](COCc3ccccc3)O[C@@H]2C)N(CCc2ccc(OC)c(OC)c2)C1=O	2	-2	2	5	x	x	x	x
Cc1cc(C)nc(NC(=O)c2ccc(Br)cc2)n1	1	0	5	2	i	-8	x	x
C=CCN(CC#Cc1ccc(C)cc1)Cc1ccc(OC)cc1OC	0	0	0	-2	x	x	x	x
CCCCOCCCNC(=O)C[C@H]1C[C@@]2(C(=O)OC)C(=C[C@H](C3CCCC3)O[C@@H]2C)N(Cc2ccco2)C1=O	3	9	-5	-9	x	x	x	x
Cc1cccc(C(=O)Oc2coc(CSc3nnc(NC(=O)C4CC4)s3)cc2=O)c1	6	1	3	-3	i	2	x	x
